Outcome and AC50 data for seven compounds are collected here from PubChem BioAssay (EPA / NIEHS).

Molecules are shown by their SMILES. Calls of active or inactive are those of the source. The calls were made as follows: active = hit-call score of the fitted dose curve at least 0.9, where 1 is the maximum; inactive = score below 0.9.

Assay [1] can be described thus: ATG_CRE_CIS: Attagene CIS-FACTORIAL HepG2 Assay for human cAMP Responsive Element (CRE) binding protein 3 (AID 2282926). The following applies: HepG2 CRE cis-reporter, Attagene multiplexed mRNA; actives raise or lower the signal. The method in brief: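 Multiplexed transcription-unit reporters transfected into HepG2; 24 h dosing; RT-PCR/capillary electrophoresis fluorescence read-out; bidirectional fit vs DMSO.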

Assay [2] concerns the target CCAAT/enhancer-binding protein beta (Homo sapiens) (UniProt P17676). As to the kind of experiment: ATG_C_EBP_CIS: Attagene CIS-FACTORIAL HepG2 Assay for human CCAAT/Enhancer Binding Protein (C/EBP) beta (AID 2282927). The following applies: HepG2 Attagene cis-factorial transcription factor reporter; actives raise or lower the signal. The method in brief:
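Endogenous C/EBPb-driven reporter transcripts measured in transfected human HepG2 cells at 24 h via RT-PCR and capillary electrophoresis of labelled fragments. Activity fitted in both directions relative to DMSO baseline.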

Assay [3] can be described thus: ATG_CMV_CIS: Attagene CIS-FACTORIAL HepG2 Assay for human CMV (Internal Marker) (AID 2282928).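 Also: endpoint acts as a background internal control marker rather than a target.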 As to conditions: HepG2 CMV promoter reporter, transcription factor profiling; actives raise or lower the signal. In outline:
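Cell system: HepG2, transiently transfected multiple reporter units under cis promoters. Exposure: 24 h. Detection: RT-PCR, FAM labeling, HpaI digestion, capillary electrophoresis. Analysis: bidirectional, DMSO baseline.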

Assay [4] can be described thus: ATG_DR4_LXR_CIS: Attagene CIS-FACTORIAL HepG2 Assay for human Liver X Receptor (LXR), DR4 submotif (AID 2282929). As to conditions: HepG2 Attagene DR4 cis-reporter, mRNA transcription; actives raise or lower the signal. In outline:
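Measures endogenous transcription factor activity via a DR4-driven reporter transcript in human HepG2 cells. Compounds incubated 24 h; mRNA quantified by RT-PCR and capillary electrophoresis, analysed as gain or loss of signal versus DMSO.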

A short description of assay [5]: ATG_AP_1_CIS: Attagene CIS-FACTORIAL HepG2 Assay for human Activator Protein 1 (AP-1) (AID 2282931). The following applies: HepG2 Attagene cis-factorial AP-1 reporter mRNA; actives raise or lower the signal. The method in brief: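 Bidirectional concentration-response fitting against DMSO controls. Underlying signal: reporter mRNA from cis-promoter constructs in transiently transfected HepG2, measured after 24 h by RT-PCR and capillary electrophoresis.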

The nature of assay [6]: ATG_BRE_CIS: Attagene CIS-FACTORIAL HepG2 Assay for human Bone Morphogenetic Protein (BMP) Response Element (BRE) (AID 2282933). As to conditions: HepG2 BMP response element reporter, Attagene transcription factor profiling; actives raise or lower the signal. In outline: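 Read-out: reporter mRNA induction quantified by RT-PCR and capillary electrophoresis after 24 h chemical exposure of transfected HepG2 cells. Endogenous factor activity on the BMP response element; gain or loss fitted against DMSO baseline.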

Assay [7] can be described thus: ATG_E_Box_CIS: Attagene CIS-FACTORIAL HepG2 Assay for human Enhancer Box (E-box) (AID 2282936). The following applies: HepG2 E-box cis-reporter transcription, actives raise or lower the signal. The method in brief:
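Cells: HepG2 (human liver), transient MRTU transfection. Exposure 24 h. RNA → oligo(dT) RT → PCR → 6-FAM label → HpaI → CE. Activity fitted both directions relative to DMSO.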

Assay [8] in a line: ATG_M_19_CIS: Attagene CIS-FACTORIAL HepG2 Assay for M19 Transcription Factor (Internal Marker) (AID 2282939). As to conditions: HepG2 Attagene CIS-FACTORIAL M19 internal marker reporter; actives raise or lower the signal. In outline: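 Readout: fluorescent reporter-transcript fragments by capillary electrophoresis after RT-PCR. Human HepG2 liver cells carried transfected MRTU constructs reporting endogenous transcription-factor activity; exposure 24 h. Gain or loss of signal fitted relative to DMSO.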

Assay [9] can be described thus: ATG_GATA_CIS: Attagene CIS-FACTORIAL HepG2 Assay for human GATA Binding Protein (AID 2282944). The following applies: HepG2 GATA cis-element reporter, Attagene multiplex mRNA; actives raise or lower the signal. The method in brief:
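Read-out: fluorescent reporter mRNA fragments resolved by capillary electrophoresis after RT-PCR. Human liver HepG2 cells carried transiently transfected cis-regulated reporter constructs; chemicals incubated 24 h; gain or loss of signal fitted relative to DMSO.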

Assay [10] can be described thus: ATG_ISRE_CIS: Attagene CIS-FACTORIAL HepG2 Assay for human Interferon Regulatory Factor 1 (IRF1) binding to an Interferon-Stimulated Response Element (ISRE) (AID 2282948). The following applies: HepG2 ISRE cis-reporter (Attagene), mRNA transcription readout; actives raise or lower the signal. In outline: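 Quantitation relies on labelled RT-PCR fragments separated by capillary electrophoresis. Human HepG2 cells bearing cis-promoter reporter constructs were treated 24 h; DMSO served as baseline for bidirectional fitting.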

Assay [11] in a line: ATG_M_32_CIS: Attagene CIS-FACTORIAL HepG2 Assay for M32 Transcription Factor (Internal Marker) (AID 2282949).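 Also: background control marker of the multiplexed CIS panel rather than a real target.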 As to conditions: HepG2 Attagene cis-factorial M32 reporter, mRNA; actives raise or lower the signal. The method in brief: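 Fluorescent capillary electrophoresis peaks of HpaI-digested, FAM-labelled RT-PCR reporter products give the signal. Source: transiently transfected human liver HepG2 cells, 24 h after chemical dosing; bidirectional fitting against DMSO.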

The nature of assay [12]: ATG_M_06_CIS: Attagene CIS-FACTORIAL HepG2 Assay for M06 Transcription Factor (Internal Marker) (AID 2282950). As to conditions: HepG2 Attagene CIS-FACTORIAL M06 internal marker reporter; actives raise or lower the signal. In outline: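 Terse: HepG2, transient MRTU transfection (FuGene 6), 24 h dosing; total RNA, oligo(dT) RT, PCR, FAM label, HpaI cut, capillary electrophoresis; bidirectional fit vs DMSO baseline; background-control endpoint.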

Assay [13] can be described thus: ATG_MRE_CIS: Attagene CIS-FACTORIAL HepG2 Assay for human Metal Responsive Element (MRE) (AID 2282954). As to conditions: HepG2 MRE cis-reporter transcription, Attagene multiplex; actives raise or lower the signal. The method in brief: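 Transient MRTU transfection of HepG2 (FuGene 6); 24 h dosing; total RNA → oligo(dT) RT, PCR, 6-FAM primer extension, HpaI cut, CE. Bidirectional fit vs DMSO.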

Assay [14] concerns the target Paired box protein Pax-6 (Homo sapiens) (UniProt P26367). Description: ATG_Pax6_CIS: Attagene CIS-FACTORIAL HepG2 Assay for human Paired Box 6 (PAX6) (AID 2282956). The following applies: HepG2 CIS-FACTORIAL PAX6 reporter transcription, RNA readout; actives raise or lower the signal. In outline:
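After twenty-four hours of chemical exposure, transfected HepG2 cells are harvested for RNA. Cis-promoter reporter transcripts are amplified, fluorescently labelled and sized by capillary electrophoresis, with gain and loss of signal scored against DMSO.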

Assay [15] can be described thus: ATG_PXRE_CIS: Attagene CIS-FACTORIAL HepG2 Assay for human Pregnane X Receptor Element (PXRE) (AID 2282957). As to conditions: HepG2 Attagene CIS-FACTORIAL PXRE reporter, mRNA; actives raise or lower the signal. The method in brief:
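Cells: HepG2, transiently transfected reporter units under cis promoter control. Exposure: 24 h. Detection: reporter mRNA via RT-PCR/CE fluorescence; bidirectional fitting, DMSO-referenced.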

Assay [16] can be described thus: ATG_Sox_CIS: Attagene CIS-FACTORIAL HepG2 Assay for human SRY-box transcription factor (SOX) (AID 2282960). The following applies: HepG2 Attagene cis-factorial SOX reporter, mRNA; actives raise or lower the signal. The method in brief: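 After 24 h of chemical treatment, transfected HepG2 reporter cells are lysed for total RNA. Transcript levels come from RT-PCR with labelled primer extension and capillary electrophoresis, analysed bidirectionally versus DMSO.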

Assay [17] addresses Transcription factor Sp1 (Homo sapiens) (UniProt P08047). Description: ATG_Sp1_CIS: Attagene CIS-FACTORIAL HepG2 Assay for human Specificity Protein 1 (Sp1) (AID 2282961). The following applies: HepG2 Sp1 cis-reporter transcription, actives raise or lower the signal. In outline: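 Sp1-driven reporter mRNA, read as capillary electrophoresis fluorescence after RT-PCR, in transiently transfected HepG2 cells dosed for 24 h; signal change in either direction relative to DMSO.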

The nature of assay [18]: ATG_TA_CIS: Attagene CIS-FACTORIAL HepG2 Assay for human TA Basal Promoter (AID 2282964). The following applies: HepG2 Attagene CIS-factorial TA basal promoter reporter; actives raise or lower the signal. In outline: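 Transfected HepG2, 24 h compound exposure; RNA → RT-PCR → FAM primer extension → HpaI cut → CE fluorescence. Gain/loss-of-signal fitted against DMSO negative control. Background-control readout.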

The nature of assay [19]: ATG_TCF_b_cat_CIS: Attagene CIS-FACTORIAL HepG2 Assay for human T-Cell-Factor with beta-catenin (TCF/b-cat) (AID 2282965). The following applies: HepG2 TCF/beta-catenin cis-reporter transcription, actives raise or lower the signal. In outline:
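Endogenous TCF/LEF activity read as reporter transcript level via RT-PCR and capillary electrophoresis fluorescence in transfected HepG2, 24 h exposure; gain or loss of signal fitted against DMSO controls.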

Assay [20] can be described thus: ATG_TAL_CIS: Attagene CIS-FACTORIAL HepG2 Assay for human TAL Basal Promoter (AID 2282966).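 Also: background control endpoint measuring basal TAL promoter reporter mRNA not a specific factor.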 The following applies: HepG2 Attagene cis-factorial TAL promoter reporter; actives raise or lower the signal. The method in brief: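 RT-PCR plus capillary electrophoresis quantifies reporter mRNA induction in transiently transfected HepG2 cells after 24 h chemical treatment. DMSO serves as negative control and baseline for bidirectional fitting.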

Sequence of CCAAT/enhancer-binding protein beta (Homo sapiens) (P17676 whole entry, looked up, the tested form may be a part): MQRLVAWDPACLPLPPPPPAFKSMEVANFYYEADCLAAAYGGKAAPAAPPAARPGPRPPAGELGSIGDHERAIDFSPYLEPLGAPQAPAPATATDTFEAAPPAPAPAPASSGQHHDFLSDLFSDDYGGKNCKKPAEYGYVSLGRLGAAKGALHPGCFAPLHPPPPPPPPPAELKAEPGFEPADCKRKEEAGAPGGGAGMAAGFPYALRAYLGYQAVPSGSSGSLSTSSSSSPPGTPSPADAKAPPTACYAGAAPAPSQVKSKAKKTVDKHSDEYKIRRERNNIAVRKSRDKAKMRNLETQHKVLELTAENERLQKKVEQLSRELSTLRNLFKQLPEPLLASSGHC
Sequence of Paired box protein Pax-6 (Homo sapiens) (P26367 whole entry, looked up): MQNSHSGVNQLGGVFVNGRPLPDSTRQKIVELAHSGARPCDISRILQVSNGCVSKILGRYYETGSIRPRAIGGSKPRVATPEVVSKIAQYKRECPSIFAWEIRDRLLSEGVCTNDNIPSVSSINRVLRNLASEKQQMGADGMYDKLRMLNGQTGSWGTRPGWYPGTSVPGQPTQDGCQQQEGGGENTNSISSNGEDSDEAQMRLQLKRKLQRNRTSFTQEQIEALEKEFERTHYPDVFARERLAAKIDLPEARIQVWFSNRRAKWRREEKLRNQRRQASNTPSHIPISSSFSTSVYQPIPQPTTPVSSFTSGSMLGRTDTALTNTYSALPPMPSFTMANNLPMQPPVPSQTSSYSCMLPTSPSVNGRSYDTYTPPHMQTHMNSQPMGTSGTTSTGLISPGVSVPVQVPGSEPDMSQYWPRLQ
Sequence of Transcription factor Sp1 (Homo sapiens) (P08047 whole entry, looked up): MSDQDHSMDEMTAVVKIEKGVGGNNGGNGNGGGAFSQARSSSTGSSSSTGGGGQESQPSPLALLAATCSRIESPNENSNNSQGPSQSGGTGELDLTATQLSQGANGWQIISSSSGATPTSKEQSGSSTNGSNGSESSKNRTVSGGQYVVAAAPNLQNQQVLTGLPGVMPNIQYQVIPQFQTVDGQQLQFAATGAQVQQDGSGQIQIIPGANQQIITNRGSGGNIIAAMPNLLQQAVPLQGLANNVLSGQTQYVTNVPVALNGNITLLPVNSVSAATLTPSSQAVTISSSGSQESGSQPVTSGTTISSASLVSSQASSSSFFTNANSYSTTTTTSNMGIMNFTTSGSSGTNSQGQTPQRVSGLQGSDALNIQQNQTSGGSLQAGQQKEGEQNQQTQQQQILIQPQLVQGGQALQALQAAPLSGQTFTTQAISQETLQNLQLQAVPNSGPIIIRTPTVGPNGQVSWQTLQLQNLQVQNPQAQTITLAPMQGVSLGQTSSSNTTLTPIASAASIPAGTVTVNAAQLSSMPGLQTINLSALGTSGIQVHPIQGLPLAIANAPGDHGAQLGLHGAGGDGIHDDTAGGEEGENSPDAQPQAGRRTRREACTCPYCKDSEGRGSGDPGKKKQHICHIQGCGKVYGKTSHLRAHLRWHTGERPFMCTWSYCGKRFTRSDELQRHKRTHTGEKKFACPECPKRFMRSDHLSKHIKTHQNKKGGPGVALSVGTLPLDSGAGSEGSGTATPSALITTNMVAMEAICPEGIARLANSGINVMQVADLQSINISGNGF

In the case of `CC(=O)Nc1c(I)c(NC(C)=O)c(I)c(C(=O)O)c1I`, the outcome in assay [1], in assay [2], in assay [3], in assay [4], in assay [5] and in assay [6] was inactive. For the same compound, the result in [7], in [8], in [9], in assay [10], in assay [11] and in assay [12] was inactive. The call in assay [13], in [14], in assay [15], in assay [16], in [17] and in assay [18] was inactive. For the same compound, the compound was classed as inactive in assay [19] and in assay [20].

As usually defined, the AC50 is the concentration giving half of the maximal activity seen. In the case of `Cc1ccccc1S(=O)(=O)O`, the compound was called inactive in [1], in assay [2], in [3], in assay [4], in assay [5] and in assay [6]. For the same compound, the result in assay [7], in assay [8], in [9], in [10], in assay [11] and in assay [12] was inactive. The compound was classed as inactive in [13], in assay [14], in assay [17], in [18], in [19] and in [20]. Moreover, the half-maximal activity concentration (AC50) was 70.6 µM (active) in assay [15] and 27 µM (active) in [16].

Take `O=C(Oc1ccccc1)c1ccccc1`: the outcome in assay [1], in assay [2], in [3], in assay [4], in [5] and in assay [6] was inactive. In addition, the result in assay [7], in assay [8], in assay [9], in assay [10], in assay [11] and in assay [12] was inactive. Also, the compound was classed as inactive in [13], in assay [14], in [15], in [16], in assay [17] and in assay [18]. For the same compound, the result in assay [19] and in assay [20] was inactive.

For `CCCC(=O)OC`, the call in assay [1], in assay [2], in assay [3], in assay [4], in [5] and in assay [6] was inactive. The result in assay [7], in assay [8], in assay [9], in assay [10], in [11] and in [12] was inactive. For the same compound, the result in assay [13], in [14], in assay [15], in assay [16], in assay [17] and in [18] was inactive. Also, the outcome in assay [19] and in [20] was inactive.

Regarding `Nc1nnc(-c2ccc([N+](=O)[O-])o2)o1`, the result in assay [1], in assay [2], in [3], in assay [4], in [6] and in [7] was inactive. The call in assay [8], in assay [9], in assay [10], in [11], in assay [12] and in assay [13] was inactive. Also, the call in assay [14], in assay [15], in assay [16], in assay [17], in [18] and in assay [19] was inactive. Besides, the result in assay [20] was inactive. For the same compound, the AC50 in [5] is 33.4 µM (active).

With `Cc1cc2nc3c(=O)[nH]c(=O)nc-3n(C[C@H](O)[C@H](O)[C@H](O)CO)c2cc1C`, the call in assay [1], in assay [2], in assay [3], in assay [4], in assay [5] and in assay [6] was inactive. Besides, the outcome in assay [7], in assay [8], in [9], in assay [10], in [11] and in [12] was inactive. The call in assay [13], in assay [14], in assay [16], in assay [17], in assay [18] and in assay [19] was inactive. Also, the result in assay [20] was inactive. Also, the AC50 in assay [15] was 47.2 µM (active).

As to `CC/C=C\CC/C=C/C(OCC)OCC`, the result in assay [1], in [2], in assay [4], in assay [5], in assay [6] and in assay [7] was inactive. The compound was classed as inactive in [8], in assay [9], in assay [11], in assay [12], in [14] and in [17]. The compound was classed as inactive in assay [18], in assay [19] and in assay [20]. For the same compound, the AC50 in assay [3] is 150 µM (active); in [10], 142 µM (active); in [13], 136 µM (active); in assay [15], 4.02 µM (active); in [16], 147 µM (active).
